SMN2 splice enh = qHTS Assay for Enhancers of SMN2 Splice Variant Expression. HEK293 SMN2-luciferase splicing reporter, luminescence, 30-36 h. Potency, µM (doses to about 46.1 µM), for the others: at the highest dose activity change, positive = activation, actives largely listed as activators. 210,000 tested, 2.8% active; note: % of control where 0% means no effect; nearly all actives have a fitted effect of over 55% in size
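qHTS luciferase splicing reporter: luminescence rises when SMN2 exon 7 is included in transfected HEK293 cells. Compound exposure lasted 30-36 h at 37C, with 4.5 mM final sodium butyrate as control, followed by a ONE-Glo read.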
FLuc counter = qHTS profiling assay for firefly luciferase inhibitor/activator using purifed enzyme and Km concentrations of substrates (counterscreen for miR-21 project); purified FLuc, Km substrates, luminescence inhibition; Potency, µM (titrated, usually from 57.5 µM), without a hit: at the highest dose activity change, negative = inhibition, usual class: inhibitors; 360,000 tested, 6.9% active; AID 588342, 2011;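 note: plate controls were vehicle for no effect and reference inhibitor for full effect; nearly all actives have a fitted effect of over 55% in size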
Target sequence (P08659 whole entry, looked up): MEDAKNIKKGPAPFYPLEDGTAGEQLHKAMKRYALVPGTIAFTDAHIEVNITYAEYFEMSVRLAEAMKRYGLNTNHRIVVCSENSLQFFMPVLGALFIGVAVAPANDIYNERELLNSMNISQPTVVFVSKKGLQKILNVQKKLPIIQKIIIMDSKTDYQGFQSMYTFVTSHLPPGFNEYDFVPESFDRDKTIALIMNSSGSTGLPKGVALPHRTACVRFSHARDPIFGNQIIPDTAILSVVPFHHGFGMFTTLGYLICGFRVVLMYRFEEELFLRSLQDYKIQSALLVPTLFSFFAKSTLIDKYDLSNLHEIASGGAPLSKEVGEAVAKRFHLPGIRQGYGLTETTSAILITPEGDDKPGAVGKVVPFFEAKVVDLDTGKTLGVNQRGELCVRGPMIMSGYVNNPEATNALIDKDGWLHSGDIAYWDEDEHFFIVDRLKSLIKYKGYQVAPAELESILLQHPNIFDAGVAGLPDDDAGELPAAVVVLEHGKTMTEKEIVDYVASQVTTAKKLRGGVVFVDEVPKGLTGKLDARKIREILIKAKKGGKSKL
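Purified P. pyralis luciferase (10nM final) with 10uM D-luciferin and 10uM ATP (Km levels) in 50mM Tris acetate pH 7.5, 10mM Mg acetate, 0.01% Tween-20, 0.05% BSA; qHTS 6-point titration, ~60 µM downward; luminescence read.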
ELG1 genotox = qHTS screen for small molecules that induce genotoxicity in human embryonic kidney (HEK293T) cells expressing luciferase-tagged ELG1. HEK293T ELG1-luciferase reporter, luminescence, 16 h. Potency, µM (highest dose often 46 µM), inactives show top-dose activity change, positive = activation, hits mostly activators. 330,000 tested, 1.3% active. AID 504466, 2011; note: % of control where 0% means no effect; nearly all actives have a fitted effect of over 60% in size
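Cells (2,000/well) expressing the ELG1-luciferase fusion are dosed by pin tool and kept 16 hr at 37 °C, 5% CO2. Signal comes from ONE-Glo luciferase reagent after 30 min at room temperature.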
NPC1 promoter act = qHTS Assay for NPC1 Promoter Activators. Huh7 NPC1 promoter luciferase reporter, 24 h. AID 485313, 2010. 320,000 tested, 2.4% active. Potency, µM (doses to about 9.22 µM), for the others: at the highest dose activation, hits mostly activators; note: % of control where 0% means no effect; nearly all actives have a fitted effect of over 60% in size
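Luciferase expression driven by the NPC1 promoter was measured in stably transfected Huh7 cells after a 24 h compound incubation, using a luciferase reagent and a luminescence read.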
Rab9 promoter act = qHTS Assay for Rab9 Promoter Activators; Huh7 Rab9 promoter-luciferase reporter, luminescence, 24 h; Potency, µM (top dose mostly 9.22 µM), inactives show at the highest dose activation, negative = inhibition, hits mostly activators; 320,000 tested, 2.8% active; note: % of control where 0% means no effect; nearly all actives have a fitted effect of over 60% in size
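Steps: seed 1500 Huh7 Rab9-luc cells per well, rest 2 h at 37 °C; add compound in DMSO; incubate 24 h; add luciferase reagent, 10 min ambient; read luminescence.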
KinaseGlo FLuc = Counterscreen for Luciferase (Kinase-Glo TM) Inhibition. Luciferin 4-monooxygenase (Photuris pensylvanica), Q27757. Kinase-Glo luciferase, ATP luminescence, 8 min. Potency, µM (doses to about 38.3 µM), for inactives: at the top dose activity change, negative = inhibition, actives largely listed as inhibitors. 200,000 tested, 0.28% active; note: % is set by controls: 0 for no effect and ±100 for the full control effect; nearly all actives have a fitted effect of over 60% in size
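Luminescence was the read-out, taken after 8-minute incubation at ambient temperature. Luciferase turned over luciferin with 10 uM ATP in imidazole pH 7.2 buffer containing KCl, MgCl2, Tween 20 and BSA.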
The depositor's hits bear a star; ? = inconclusive; · = no result shown; [ ] = another dose, or the depositor's remark. A selection: hits, their analogues and other compounds. The true share with any hit is near 7.3%. Calls come from the whole dose curve; as a rule, active = well fitted curve in the direction sought with a large enough effect; inconclusive = small, poorly fitted or top-dose-only effect, or another doubt; inactive = no such curve, though single readings can be large; an effect the other way counts as inactive or inconclusive. Potency is the fitted concentration of half-maximal effect.

SMILES	SMN2 splice enh	FLuc counter	ELG1 genotox	NPC1 promoter act	Rab9 promoter act	KinaseGlo FLuc
CCc1nc2ccc(Cc3ccc4nc(CC)[nH]c4c3)cc2[nH]1	·	12µM*	-0.2%	-1.5%	9.7%	·
COc1ccc(C(=O)NC(=O)Nc2ncccc2C)cc1	?	16.9µM*	?	?	3.55µM*	-20.9%
CCc1cccc(NC(=O)Cn2c(=O)n(Cc3ccccc3)c(=O)c3c2c2cc(OC)ccc2n3C)c1	·	-3.3%	·	·	·	·
Clc1ccc(-c2cn3c(n2)CCC3)cc1	17.7%	12µM*	4.11µM*	2.24µM*	?	-9.5%
Cc1cc(NC(=O)N2CCC(CN3CCOCC3)CC2)ccc1Br	·	-10.0%	·	·	·	·
O=C(Nc1ccc2c(c1)OCCO2)N1CCN(Cc2ccccc2)CC1	17.7%	13.5µM*	2.5%	?	?	-2.0%
COc1ccc(C(=O)O)cc1NC(=S)NC(=O)/C=C/c1ccc(C(C)C)cc1	·	10.7µM*	0.3%	1.7%	-2.9%	·
Cc1cccc(-n2c(C)cc(/C=N\NC(=O)c3ccco3)c2C)c1	13.0%	9.53µM*	?	?	1.12µM*	1.4%
COc1ccccc1NC(=O)Nc1ccc(C(=O)N2CCCCC2)cc1	·	3.01µM*	13µM*	?	0.891µM*	·
O=C(Nc1nc2ccc(S(=O)(=O)N3CCCC3)cc2s1)C1CCCCC1	-37.5%	0.5%	-1.7%	-33.5%	-24.5%	-4.8%
COc1cccc(NC(=O)NC2CCCCCCC2)c1	·	10.7µM*	?	3.55µM*	?	·
O=C(COc1ccc2ccccc2c1Br)Nc1cccnc1	·	4.78µM*	17.8%	?	3.5%	·
COc1ccc(N2CCN(S(=O)(=O)CCNC(=O)c3c(F)cccc3Cl)CC2)cc1	·	-0.5%	·	·	·	·
Cn1c(-c2ccccc2F)cc2onc(-c3ccccc3)c2c1=O	·	0.536µM*	0.461µM*	0.316µM*	0.398µM*	·
CC(=O)Oc1cc(-c2coc3cc(OC(C)=O)c(OC(C)=O)c(OC(C)=O)c3c2=O)cc(OC(C)=O)c1OC(C)=O	-8.1%	·	·	·	·	-0.4%
COc1ccc(NC(=O)c2cc(-c3ccccc3)on2)cc1	·	?	11.5%	1.4%	1.9%	·
Cc1ccc(COc2ccc3c(c2)OCO3)cc1	·	1.2µM*	?	2.24µM*	3.98µM*	·
Cc1ccc(NC(=O)Cn2cc(C(=O)c3cccs3)c3ccccc32)cc1C	?	-12.1%	·	·	·	·
ClC(=C\c1ccccc1)/C=N/N1CCN(c2ccccn2)CC1	14.1µM*	?	9.2µM*	3.16µM*	?	-4.0%
Cc1cc(C)c2sc(NC(=O)c3ccc([N+](=O)[O-])o3)nc2c1	·	13.5µM*	1.1%	0.1%	9.6%	·
O=C(Cn1c(=O)n(Cc2ccc3c(c2)OCO3)c(=O)c2ccc(C(=O)NC3CCCCC3)cc21)Nc1ccccc1F	-4.8%	-0.3%	·	·	·	·
O=C(c1cccs1)N(Cc1cccnc1)c1nc2ccc(F)cc2s1	·	-3.2%	·	·	·	·
OCCN(CO)CO	-1.9%[9.22 µM]	·	·	·	·	-3.6%[7.66 µM]
Brc1ccc(-c2nnc(-c3ccc4c(c3)OCO4)o2)o1	11.2µM*	1.69µM*	?	2µM*	1µM*	-6.9%
COc1ccc(CNC(=O)C2CCN(c3nnc(-n4c(C)ccc4C)s3)CC2)c(OC)c1	7.3%	-2.3%	·	·	·	·
O=C(Nc1cccc(F)c1)Nc1ccc2c(c1)CCC2	·	3.38µM*	?	2.51µM*	2.51µM*	·
